# ATXN2 expr inh: inhibitors of ATXN2 expression | HEK-293 ATXN2-luciferase reporter, luminescence, 24 h | Potency, µM (series often up to 57 µM), inactives show at the top dose activity change, negative = inhibition, most hits filed as inhibitors | 360,000 compounds, 0.72% hits | AID 1745845; also: potency is read from the fitted curve at half-maximal effect; % is scaled to controls: 0 for no effect and ±100 for the full control effect; nearly all actives have a fitted effect of over 55% in size
#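 ATXN2-luciferase reporter cells (luciferase flanked by upstream and downstream ATXN2 gene portions) were treated 24 h at 37 °C with compounds at up to 57 uM. SteadyGlo luminescence gave expression; GF-AFC fluorescence gave viability.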
# IL1B secr inh: inhibitors of inflammasome signaling (IL-1 beta secretion). THP-1 LPS/ATP IL-1B secretion, AlphaLISA, 16 h; hits give low values. activity change, % at 57.5 µM. 360,000 compounds, 4.7% hits. AID 743279; in the data active = activity change below about -50%; inconclusive = mostly about -30% to -49%; also: % is scaled to controls: 0 for no effect and ±100 for the full control effect
#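 THP-1 cells pretreated 1 hr with compounds (up to 57.5 uM final), then stimulated with LPS (250 ng/mL final) plus ATP (1.25 mM final); secreted IL-1B measured by AlphaLISA after 16 hr, decreased signal indicating inhibition.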
# S2 tox: viability counter-screen for ATXN expression inhibitors; S2 cells (HEK-293 line with an ATXN2-luciferase reporter) viability, CellTiter-Fluor protease fluorescence, 24 h; Potency, µM (doses to about 56.7 µM), hits mostly cytotoxic; 400,000 compounds, 0.49% hits; also: potency is read from the fitted curve at half-maximal effect; nearly all actives have a fitted effect of over 40% in size
# MCF10A rerep: induces DNA re-replication in MCF 10a normal breast cells | MCF 10A DNA re-replication, Hoechst nuclear intensity, 48 h | Potency, µM (doses to about 46.1 µM), for inactives: top-dose activity, positive = re-replication, actives largely listed as activators | 350,000 compounds, 2.9% hits | AID 624296; also: potency is read from the fitted curve at half-maximal effect; % of control where 0% means no effect; nearly all actives have a fitted effect of over 50% in size
# PINK1 expr mod: changes PINK1 expression; PINK1 immunofluorescence, high-content cytometry, 24 h; Potency, µM (doses to about 76.6 µM), inactives show top-dose activation (PINK1 increase), most hits filed as activators; 410,000 compounds, 0.2% hits; active = well fitted activation curve with a large enough effect; inconclusive = small, poorly fitted or top-dose-only effect; cell line not stated here; also: potency is read from the fitted curve at half-maximal effect; % of control where 0% means no effect; nearly all actives have a fitted effect of over 65% in size
#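 Fluorescence from anti-PINK1 antibody, together with nuclear and cell stains, was scanned on a laser-scanning cytometer. Before staining, stable-line cells were incubated 24 hours with compounds at 5 concentrations; primary antibody 12 h at 10 degrees C.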
# SW480 rereplic: DNA re-replication induction in SW480 cells; SW480 DNA re-replication, Hoechst DNA content imaging, 48 h; 340,000 compounds, 1.8% hits; Potency, µM (series often up to 46.1 µM), for inactives: at the highest dose re-replication activation, hits mostly activators; also: potency is read from the fitted curve at half-maximal effect; % of control where 0% means no effect; nearly all actives have a fitted effect of over 55% in size
#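 Readout is total intensity of Hoechst-stained nuclei, excited at 405 nm and collected at 500-530 nm. Compound treatment lasted 48 hr at 37 C in 5% CO2 before staining.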
# * = called active by the depositor; i = inactive; ? = inconclusive; · = no result shown; [ ] = another dose, or the depositor's remark. The list is not random: actives were taken first. Their share in the collection is about 7.1%. Unless noted, calls follow the shape of the dose curve; as a rule, active = well fitted curve in the direction sought with a large enough effect; inconclusive = small, poorly fitted or top-dose-only effect, or another doubt; inactive = no such curve, though single readings can be large; an effect the other way counts as inactive or inconclusive.
SMILES,ATXN2 expr inh,IL1B secr inh,S2 tox,MCF10A rerep,PINK1 expr mod,SW480 rereplic
O=C1OCCN1C(=O)[C@H]1[C@H](c2ccccc2)C(c2ccccc2)=NN1c1ccc(Br)cc1,-7%,-7,·,?,2%,18µM*
COc1ccc(NC(=O)c2oc3ccccc3c2NC(=O)C23CC4CC(CC(C4)C2)C3)c(OC)c1,12%,·,i,·,2%,·
O=S(=O)(c1ccc(N2CC=C(c3ccccc3)CC2)nc1)N1CCCC1,?,-93*,i,23µM*,8%[38.3 µM],?
CCN(C(=O)COC(=O)/C=C/c1cnc2ccccc2n1)c1ccccc1,-19%,-13,i,?,4%,-15%
Cc1ccc(S(=O)(=O)N(CC(=O)Nc2cccnc2)c2cccc([N+](=O)[O-])c2)cc1,-22%,-8,?,23µM*,7%,?
CN(C)CC(C)(O)c1ccc2c(c1)CN(Cc1cn(C)c3ccccc13)CCO2 (centres undefined),·,·,?,·,0%,·
CCOC(=O)N1CCN(c2nc3c(C)cccn3c(=O)c2C=O)CC1,-6%,4,i,-3%,0%,-8%
O=S(=O)(NCC(c1ccco1)S(=O)(=O)c1cccs1)c1ccc(Cl)cc1 (centres undefined),·,·,·,·,-1%,·
Cc1ccccc1-c1noc(-c2cccnc2N2CCN(c3ccccc3)CC2)n1,2%,·,i,·,0%,·
CCc1ccc(OCC(O)CN2CCN(c3ccccc3)CC2)cc1 (centres undefined),-5%,9,i,?,13%,1%
O=C(c1noc2c1CCCC2)N1CCN(c2ccccc2)CC1,46%,-6,i,-2%,9%[38.3 µM],-4%
CC(/C=C1\SC(=S)N(CCC(=O)Nc2ccc(O)cc2)C1=O)=C\c1ccccc1,-31%,-53*,?,26%,6%,?
Cc1cccn2c(=O)c(C=O)c(Cl)nc12,?,-96*,?,?,2%,?
S=C(NCc1ccccc1)NC1CCCc2ccccc21 (centres undefined),4%,-57*,i,0%,27%,-1%
CCOC(=O)c1c(C)[nH]c(C)c1S(=O)(=O)N(C)CC(=O)Nc1ccc(C)c(N(C)C)c1,0%,·,i,·,0%,·
Fc1ccc(-c2nnc3ccc(N4CCc5ccccc5C4)nn23)cc1,32µM*,-89*,·,4%,-1%,-6%
O=S(=O)(c1cccc(NC(=S)N2CCN(c3ccc(F)cc3)CC2)c1)C(F)F,·,-3,?,?,3%,18µM*
O=C(Nc1c(C(=O)c2ccccc2)oc2ccccc12)c1cc(-c2ccccc2O)n[nH]1,-7%,-11,i,?,5%,?
C[C@H]1C[C@@H]2[C@H]3CCC4=CC(=O)C=C[C@@]4(C)[C@@]3(Cl)[C@@H](O)C[C@]2(C)[C@]1(OC(=O)c1ccco1)C(=O)CCl,·,·,·,3%[20.6 µM],·,-1%[20.6 µM]
COc1ccc(NC(=O)CN(C)C(=O)c2cn(-c3ccccc3)nc2-c2cccs2)cc1,0%,-16,i,23%,-2%,0%
COc1ccc2c(c1)c1c(c(=O)n(-c3ccc(OC)c(OC)c3)c(=O)n1Cc1ccc(F)cc1)n2C,-7%,·,i,·,1%,·
CC(C)n1c(O)c(N=NC(=O)C2COc3ccccc3O2)c2ccccc21 (centres undefined),-14%,-89*,i,13µM*,2%,?
C=C(C)CNC(=S)NNC(=O)c1ccco1,-1%,-8,i,16µM*,·,1.8µM*
O=C(Nc1ccc2c(c1)OCO2)c1cc(-c2ccncc2)nc2ccccc12,-12%,6,i,18µM*,6%,?
COc1cc(/C=N/NC(=S)Nc2cccc(S(=O)(=O)N(C)C)c2)ccc1O,30%,-98*,i,28%,8%,-4%
SMILES,ATXN2 expr inh,IL1B secr inh,S2 tox,MCF10A rerep,PINK1 expr mod,SW480 rereplic
CC1(C)CC(=O)C2=C(C1)OC(N)=C(C#N)C2C#Cc1ccccc1 (centres undefined),9%,-96*,?,8.9µM*,5%,?
CN1CCN(C(=O)c2cc(COc3ccc(F)cc3Cl)on2)CC1c1ccccc1 (centres undefined),-28%,-88*,i,21µM*,3%,?
CCn1ccc2cc(S(=O)(=O)N3CCC(C(=O)NCCc4ccccc4Cl)CC3)ccc21,-10%,·,i,·,0%,·
COc1cc2sc3cc(NCc4ccc(C)o4)ccc3c(=O)c2cc1OC,10%,-69*,i,-35%,-1%,27%
Cc1ccc(S(=O)(=O)CCC(=O)OCC(=O)N2CCN(c3ccccc3)CC2)cc1,0%,11,i,0%,3%,-1%
Cc1cccc(OCC(=O)NNC(=O)CCCCC(=O)NNC(=O)COc2cccc(C)c2)c1,4%,4,i,1%,0%,0%
CCC(Cc1c(I)cc(I)c(O)c1I)C(=O)O (centres undefined),·,·,·,2%,·,0%
CCOC(=O)C1(C)Oc2cccnc2NC1=O (centres undefined),-22%,-70*,i,-1%,0%,-9%
Cn1c(/C=N/Nc2nc3ccccc3[nH]2)nc2ccccc21,53%,8,i,8%,0%,?
CCOc1ccc2[nH]c(C(=O)N/N=C/c3cc(OC)c(OC)c(OC)c3)cc2c1,2%,-79*,i,?,6%,-6%
CCOc1ccccc1NC(=O)CSc1nnc(CC)c(CC)n1,·,·,·,·,0%,·
O=C1OCCN1C(=O)[C@H]1[C@H](c2ccc([N+](=O)[O-])cc2)C(c2ccc(F)cc2)=NN1c1ccc(Br)cc1,-17%,?,?,-31%,0%,-1%
O=C(Oc1ccccc1Cl)c1ccccc1,9%,4,i,16µM*,4%,15%
Cc1cccc(-c2cc3nc(C)cc(NCCCn4ccnc4)n3n2)c1,-7%,-106*,?,?,-2%,-2%
CN(C)CCCN1C(=O)c2oc3ccc(Cl)cc3c(=O)c2C1c1cccnc1 (centres undefined),6%,15,i,1%,-1%,-4%
CN(CC(=O)Nc1ccc(F)cc1)C(=O)c1ccc2ccccc2n1,-20%,13,i,0%,2%,5.2µM*
CNC(=O)c1c(NC(=O)c2ccco2)sc2c1CCCC2,22%,-81*,i,7%,1%,-7%
CCN(CC)C(=O)C(Sc1nnnn1-c1ccc(O)cc1)c1ccccc1 (centres undefined),-5%,-74*,i,-17%,0%,-87%
O=C1CS/C(=N/N=C/c2c[nH]c3ccccc23)N1,17%,·,i,18µM*,20%,129%
N/C(=N\OC(=O)CCc1ccccc1)c1ccc(Br)cc1,32%,5,i,-1%,2%[38.3 µM],-4%
